Reference: PubChem BioAssay (EPA / NIEHS)
Active and inactive are the calls of the source. Rule for the calls: active = hit-call score of the fitted dose curve at least 0.9, where 1 is the maximum; inactive = score below 0.9.

Test: CCTE_Padilla_ZF_Score.Blood_pooling: CCTE's 144 Hour Post-fertilization zebrafish Assay Score for Blood Pooling, Padilla Lab (AID 2284415)
Protocol: CCTE_Padilla_ZF_Phenotype_Score is a whole embryo, multiplexed assay using zebrafish ova exposed for 144 hours post fertilization on a 96-well plate.CCTE_Padilla_ZF_Score.Blood_pooling is one of one assay component(s) measured or calculated from the CCTE_Padilla_ZF_Phenotype_Score assay. It is designed to make measurements of zebrafish development as detected with brightfield microscopy of developing zebrafish embryos.Data from the assay component CCTE_Padilla_ZF_Score.Blood_pooling was analyzed into 1 assay endpoints. This assay endpoint, CCTE_Padilla_ZF_Score.Blood_pooling, was analyzed in the positive analysis fitting direction relative to DMSO as the negative control and baseline of activity. Using a type of viability reporter, gain-of-signal activity can be used to understand changes in developmentals as they relate to the whole embryo. To generalize the intended target to other relatable targets, this assay endpoint is annotated to the zebrafish development intended target family, where the subfamily is swim bladder morphogenesis.
Zebrafish husbandry: Wild type adult zebrafish (Danio rerio; undefined outbred stock obtained from Aquatic Research Organisms, Hampton, NH, 03842) were housed in an AAALAC-approved animal facility at 28C with a 14:10 h light: dark cycle (lights on at 08:30 h). Adult fish (2-3 females per male; density = 15-20 adults per tank) were kept in one of several 9-liter (L) flow-through colony tanks (Aquaneering Inc., San Diego, CA). All adults in a colony tank were placed in a 2 L (static) breeding tank (Aquatic Habitats, Apopka, FL) one hour prior to light onset. Typically, adults from two to three colony tanks were mated on the same day. Two hours after light onset the adults were returned to the colony tank. All embryos were gathered from each breeder tank, pooled, and placed in a 28C water bath for 2 h, followed by two washes with 0.06% bleach (v/v) in 10% Hanks' Balanced Salt Solution (13.7 mM NaCl 0.54 mM KCl, 25 uM Na2HPO4, 130 uM CaCl2 100 um MgSO4 and 420 um NaHCO3,), hereafter referred to as Hanks' solution, for 5 min in order to remove any residual bacteria or fungi. Immediately following washing, the embryos were examined, and healthy embryos were separated from dead or unfertilized eggs and moved into fresh Hanks'. Chemical exposures: Zebrafish embryos were exposed in 96-well plates. Between 6- and 8-hours post fertilization (hpf), healthy embryos (with chorions) were transferred, one embryo per well, into 96 well (0.5 mL) microtiter plates (Cell Culture-Treated, Flat-Bottom Microplate 96 well [Corning Costar, Kennebunk, ME; Cat 09-761-145]) filled with 200 uL of Hanks' solution. A random number generator was used to assign the order in which the rows of embryos were plated in 96 well plates each week. After plating, the embryos were dosed with 0.8 uL of the chemical dosing solution then immediately sealed with AlumaSeal II (Excel Scientific Inc, Victorville, CA) to prevent volatilization of the chemicals, and then placed in a leakproof secondary container. These containers were placed in an incubator maintained on a 14:10 h light: dark cycle at 26C for rearing. On 5 dpf, live larvae were gently moved out of the plate with test chemicals and into a new 96 well mesh plate (Millipore Corp., Bedford, MA) with just the Hanks' solution. Once within the mesh well plate, the animals were rinsed with 400 uL of fresh Hanks' three times, and then the plates were covered with a non-adhesive material (Microseal A, BioRad, Hercules, CA), plate lid added, and then plate sides wrapped in Parafilm (PM992, Bermis Company, Neenah, WI), and returned to the incubator. […]

Q: Which outcome does the source give for O=C(O)C(F)(F)C(F)(F)C(F)(F)C(F)(F)C(F)(F)C(F)(F)C(F)(F)C(F)(F)Cl here?
A: inactive

Q: Which outcome does the source give for O=C(O)C(F)(F)C(F)(F)C(F)(F)C(F)(F)C(F)(F)C(F)(F)C(F)(F)C(F)(F)C(F)(F)C(F)F here?
A: inactive

Q: Which outcome does the source give for NC(=O)C(F)(F)C(F)(F)C(F)(F)C(F)(F)F here?
A: inactive

Q: Which outcome does the source give for N=C(N)C(F)(F)C(F)(F)C(F)(F)C(F)(F)C(F)(F)C(F)(F)C(F)(F)F here?
A: inactive

Q: With FC(F)(F)C(F)(F)C(F)(F)C(F)(F)CCI as the molecule, how does the outcome read?
A: inactive

Q: With FC(F)(F)C(F)(F)C(F)(F)C(F)(F)C(F)(F)C(F)(F)CCS as the molecule, how does the outcome read?
A: inactive

Q: Which outcome does the source give for C=CC(=O)OCC(F)(F)C(F)(F)C(F)(F)C(F)(F)C(F)(F)C(F)(F)C(F)(F)F here?
A: inactive

Q: Which outcome does the source give for O=S(=O)(OCC(F)F)C(F)(F)F here?
A: inactive

Q: For C=C(C)C(=O)OCCC(F)(F)C(F)(F)C(F)(F)C(F)(F)C(F)(C(F)(F)F)C(F)(F)F, which outcome is on record?
A: inactive

Q: With O=C(O)C(F)(F)C(F)(F)C(F)F as the molecule, how does the outcome read?
A: inactive

Q: With FC(F)(F)C(F)(F)C(F)(F)C(F)(F)C(F)(F)C(F)(F)CC1CO1 (stereo not given) as the molecule, how does the outcome read?
A: inactive

Q: Which outcome does the source give for FC(F)(I)C(F)(F)C(F)(F)C(F)(F)I here?
A: inactive

Q: For Cc1ccc(S(=O)(=O)OCC(F)(F)C(F)(F)C(F)(F)C(F)(F)C(F)(F)C(F)F)cc1, which outcome is on record?
A: inactive

Q: For O=C(Cl)C(F)(F)C(F)(F)C(F)(F)C(F)(F)C(F)(F)C(F)(F)C(F)(F)C(F)(F)F, which outcome is on record?
A: inactive

Q: With O=P(O)(O)OCCC(F)(F)C(F)(F)C(F)(F)C(F)(F)C(F)(F)C(F)(F)F as the molecule, how does the outcome read?
A: inactive

Q: With FC(F)(F)C(F)(F)C(F)(F)C(F)(F)C(F)(F)C(F)(F)C(F)(F)I as the molecule, how does the outcome read?
A: inactive

Q: For O=S(=O)(OCCOC(F)(F)F)C(F)(F)F, which outcome is on record?
A: inactive

Q: For FC(F)(F)C(F)(F)C(F)(F)C(F)(F)C(F)(F)C(F)(F)C(F)(F)C(F)(F)CCS, which outcome is on record?
A: inactive

Q: For FC(F)(F)C(F)(F)C(F)(F)CI, which outcome is on record?
A: inactive

Q: Which outcome does the source give for FC(F)(F)C(F)(F)C(F)(F)N(C(F)(F)C(F)(F)C(F)(F)F)C(F)(F)C(F)(F)C(F)(F)F here?
A: inactive

Q: For O=C(O)C(F)(F)C(F)(F)C(F)(F)C(F)(F)F, which outcome is on record?
A: inactive

Q: For O=C(O)C(F)(OC(F)(F)C(F)(OC(F)(F)C(F)(OC(F)(F)C(F)(F)C(F)(F)F)C(F)(F)F)C(F)(F)F)C(F)(F)F (stereo not given), which outcome is on record?
A: inactive

Q: Which outcome does the source give for C=C(C)C(=O)OCC(F)(F)C(F)(F)C(F)(F)F here?
A: inactive

Q: With O=C(O)C(F)(F)C(F)(F)OC(F)(F)F as the molecule, how does the outcome read?
A: inactive

Q: Which outcome does the source give for O=C(O)C(F)(F)C(F)(F)C(F)(F)F here?
A: inactive

Q: With O=C(O)C(F)(F)C(F)(F)C(F)(F)C(F)(F)C(F)(F)C(F)(F)C(F)(F)C(F)(F)C(F)(F)C(F)(F)C(F)(F)C(F)(F)F as the molecule, how does the outcome read?
A: inactive

Q: For C=CC(F)(F)C(F)(F)C(F)(F)C(F)(F)C(F)(F)C(F)(F)C(F)(F)C(F)(F)F, which outcome is on record?
A: inactive

Q: For FC(F)(F)C(F)(F)C(F)(F)C(F)(F)C(F)(F)C(F)(F)C(F)(F)Br, which outcome is on record?
A: inactive

Q: Which outcome does the source give for C=C(C)C(=O)OCC(F)(F)C(F)(F)C(F)(F)C(F)(F)C(F)(F)C(F)(F)C(F)(F)F here?
A: inactive

Q: For FC(F)(F)C(F)(F)C(F)(F)C(F)(F)C(F)(F)CCI, which outcome is on record?
A: inactive

Q: Which outcome does the source give for OCCCC(F)(F)C(F)(F)C(F)(F)F here?
A: inactive

Q: With OCC(F)(F)C(F)(F)C(F)(F)C(F)F as the molecule, how does the outcome read?
A: inactive

Q: Which outcome does the source give for OCC(F)(F)C(F)(F)C(F)(F)F here?
A: inactive

Q: With FC(F)(F)C(F)(F)C(F)(F)C(F)(F)C(F)(F)C(F)(F)C(F)(F)C(F)(F)F as the molecule, how does the outcome read?
A: inactive

Q: With OCC(F)(F)C(F)(F)C(F)(F)C(F)(F)C(F)(F)C(F)(F)F as the molecule, how does the AC50 read?
A: 93.7 µM (active)

Q: With O=C(O)C(F)(F)C(F)(F)C(F)(F)C(F)(F)C(F)(F)C(F)(F)C(F)(F)C(F)(F)C(F)(F)C(F)(F)C(F)(F)C(F)(F)C(F)(F)F as the molecule, how does the outcome read?
A: inactive

Q: With CC(C)(C)C(=O)CC(=O)C(F)(F)C(F)(F)C(F)(F)F as the molecule, how does the outcome read?
A: inactive

Q: For O=S(=O)(O)C(F)(F)C(F)(F)C(F)(F)C(F)(F)C(F)(F)C(F)(F)C(F)(F)F, which AC50 is on record?
A: 63.4 µM (active)

Q: With CCCCCCCCC(F)(F)C(F)(F)C(F)(F)C(F)(F)C(F)(F)C(F)(F)F as the molecule, how does the outcome read?
A: inactive

Q: Which outcome does the source give for OCC(F)(F)C(F)(F)C(F)(F)C(F)(F)C(F)(F)C(F)F here?
A: inactive
